Results reported in PubChem BioAssay AID588675 (Johns Hopkins Ion Channel Center, 2011).
Out of some 310,000 compounds screened, about 1,900 (0.61%) were called active.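 The calls were made as follows: active = plate-corrected calcium response at least 3 library SD above typical, normal starting fluorescence, not activating the receptor alone; inactive = the rest.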 This excerpt belongs to a sample that is enriched for actives.

Target: Mas-related G-protein coupled receptor member X1 (Homo sapiens) (UniProt Q96LB2)
Sequence (Q96LB2 whole entry, looked up): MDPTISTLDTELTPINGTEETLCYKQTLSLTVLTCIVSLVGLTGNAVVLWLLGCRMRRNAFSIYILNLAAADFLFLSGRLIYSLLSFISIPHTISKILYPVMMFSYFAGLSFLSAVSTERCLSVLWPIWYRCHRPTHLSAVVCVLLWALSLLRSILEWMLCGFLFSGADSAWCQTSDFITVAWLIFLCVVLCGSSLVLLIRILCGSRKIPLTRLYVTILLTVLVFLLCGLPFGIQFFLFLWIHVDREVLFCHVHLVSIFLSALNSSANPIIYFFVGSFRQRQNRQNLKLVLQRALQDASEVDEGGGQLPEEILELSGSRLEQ
Test: positive allosteric modulators of MrgX1, primary screen, HEK293 cells, Fluo-4 calcium flux (AID 588675);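 also: compound read alongside a low EC10 to EC30 dose of BAM8-22 agonist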;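 as to B-score: peak minus trough fluorescence over baseline measured at the second addition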
Conditions: MrgX1-HEK293, Fluo-4 calcium flux, FDSS, at 10 µM; active compounds read high

Row | Compound | B-score
1 | COc1ccc(CCNC(=O)C(Sc2ccccn2)c2ccccc2)cc1OC (stereo not drawn) | 8.72 (active)
2 | COCCn1c(CN2CCC(Cc3ccccc3)CC2)nc2c1c(=O)n(C)c(=O)n2C | inactive
3 | N#C/C(=C1/CCCN1)c1ccccn1 | inactive
4 | CCOc1ccc(NC(=O)CCS(=O)(=O)c2ccc3c(c2)CCCN3C(=O)CC)cc1 | inactive
5 | Cc1cc(/C=C2\SC(=O)N(C)C2=O)c(C)n1-c1cccc(C(=O)O)c1 | inactive
6 | O=C(c1cccc(S(=O)(=O)Nc2ccccc2Cl)c1)N1CCN(C(=O)c2ccco2)CC1 | 10.7 (active)
7 | Cc1ccc(NS(=O)(=O)c2ccc3c(c2)oc(=O)n3C)c(C)c1 | inactive
8 | CCOCc1nnc(NC(=O)CCC2CCCCC2)s1 | 7.99 (active)
9 | Cc1nc2ccccc2n1CC(O)c1ccccc1 (stereo not drawn) | inactive
10 | Cc1oc2cc([N+](=O)[O-])c(O)c([N+](=O)[O-])c2c1C(=O)c1ccc(Br)cc1 | inactive
11 | CC(/C=C/c1ccccc1)=N\NC(=O)C1CC1(C)c1ccccc1 (stereo not drawn) | inactive
12 | CC(=O)Nc1ccc(S(=O)(=O)N2CCN(C(=O)c3ccccc3F)CC2)cc1 | inactive
13 | CC(C)(C)c1nc2ccccc2c(=O)n1N1C(=O)c2ccccc2C1=O | inactive
14 | C/C(=N\Nc1ncc(Cl)cc1Cl)c1cccs1 | 8.26 (active)
15 | COc1cc(C2/C(=C(\O)c3ccc4c(c3)CC(C)O4)C(=O)C(=O)N2Cc2ccco2)ccc1O (stereo not drawn) | inactive
16 | COc1cc(C(F)(F)F)nc2c(Br)c(C(C)(C)C)nn12 | 10.1 (active)
17 | Cc1c(C2=CCN(S(=O)(=O)c3ccc(Cl)cc3)CC2)c2ccccc2n1C | inactive
18 | Cc1ccccc1-n1nc(SCC(=O)O)sc1=S | inactive
19 | CC1CN(S(=O)(=O)c2cccc(C(F)(F)F)c2)CN1C(=O)N1CCOCC1 (stereo not drawn) | inactive
20 | Cc1c(C(=O)N2CCCc3ccccc32)sc2nc(-c3ccccc3)cn12 | 10.8 (active)
21 | CC1CCN(c2ccc(-c3ccc(NC(=O)c4ccco4)cc3)nn2)CC1 | inactive
22 | CCN1CCCC1CNC(=O)c1cc2cc(OC)c(OC)cc2[nH]1 (stereo not drawn) | inactive
23 | Cn1c(/C(C#N)=C2/CCCCCN2)nc2ccccc21 | 8.34 (active)
24 | c1ccc(-c2ccc3c(c2)NC(C2Nc4cc(-c5ccccc5)ccc4O2)O3)cc1 (stereo not drawn) | inactive
25 | COc1ccc(-c2cc(C(F)(F)F)nc(NCc3cccnc3)n2)cc1 | inactive

Row | Compound | B-score
26 | COc1ccc(NC(=O)C2C3C=CC(C3)C2C(=O)NCc2ccccn2)c(OC)c1 (stereo not drawn) | inactive
27 | CC1CCC(CN2CCN=C2N(C)C)CC1 (stereo not drawn) | inactive
28 | CC1CCN(S(=O)(=O)c2ccc3[nH]c(=O)ccc3c2)CC1 | inactive
29 | COC(=O)c1c(NC(=O)CSc2nncs2)sc2c1CCCCC2 | inactive
30 | O=C(Cc1ccccc1)N1N=C(c2ccncc2)CC1(O)C(F)(F)F (stereo not drawn) | inactive
31 | O=C(Nc1ccccc1N1CCCCC1)c1ccc2nccnc2c1 | 7.2 (active)
32 | Cc1c(C(=O)N2CC(C)OC(C)C2)sc2nc(-c3ccccc3)cn12 (stereo not drawn) | inactive
33 | CCOc1ccc(NC(=O)N2CC=C(n3c(=O)[nH]c4ccccc43)CC2)cc1 | 7.16 (active)
34 | COc1ccccc1C(CNC(=O)c1cccc(NS(=O)(=O)c2ccc(Br)cc2)c1)N(C)C (stereo not drawn) | inactive
35 | COc1cc(/C=C(\C#N)c2nc3c(s2)CC(C)CC3)ccc1O (stereo not drawn) | 15.1 (active)
36 | CC(C)CC(=O)NC(=S)NCc1ccccc1 | inactive
37 | O=C(CNS(=O)(=O)c1ccccc1)N1CCN(C(=O)c2ccco2)CC1 | inactive
38 | CCOc1ccc(OCC)c(NC(=O)CSc2nnc(Cn3cnc4ccccc43)n2C)c1 | inactive
39 | CC(C)(C)NC(=O)COC(=O)c1cc(Cl)ccc1[N+](=O)[O-] | inactive
40 | CC1=C(C/C=C(\C)CCCC(C)CCCC(C)CCCC(C)C)C(=O)c2ccccc2C1=O (stereo not drawn) | inactive
41 | C=CCn1cc(Cl)cc(C(=O)Nc2ccccc2)c1=O | inactive
42 | CCC1=NN2C(=N)/C(=C/c3cc(C)n(-c4ccccc4)c3C)C(=O)N=C2S1 | inactive
43 | Oc1c(Br)cc(/C=N/NC(=S)NCC2CCCO2)cc1Br (stereo not drawn) | 6.64 (active)
44 | CCOC(=O)C1CCN(S(=O)(=O)c2ccc3c(c2)N(C)C(=O)CC(=O)N3C)CC1 | inactive
45 | COC(=O)Cc1[nH]n(-c2nc3ccccc3s2)c(=O)c1C(C)=Nc1ccc(OC)cc1 | inactive
46 | Cc1ccc2c(C)c(C(=O)N(C)CCC3CCCCO3)oc2c1C (stereo not drawn) | 11.2 (active)
47 | Cc1ccc(NC(=O)Nc2ccc3oc(C)nc3c2)cc1 | inactive
48 | CC(C)Nc1nnc(SCC(=O)/C=C2\N(C)c3ccccc3C2(C)C)s1 | inactive
49 | O=C(NCc1cccs1)C1CCN(S(=O)(=O)c2ccc3c(c2)OCCO3)CC1 | inactive
50 | O=C(Oc1ccc(-c2nnco2)cc1)c1ccc(F)c(S(=O)(=O)N2CCOCC2)c1 | inactive

Row | Compound | B-score
51 | COC(=O)C1=C(C)N(C)C(=S)NC1c1cc(OC)ccc1OC (stereo not drawn) | inactive
52 | CCOc1ccc(NC(=O)C(C)N2C(=O)c3ccccc3C2=O)cc1 (stereo not drawn) | inactive
53 | COc1ccccc1CN(C)C(=O)c1cc2ccccc2o1 | inactive
54 | O=C1CCC([N+](=O)[O-])C(c2ccccc2Br)N1 (stereo not drawn) | 8.17 (active)
55 | CCCC1CCC(=NNC(=S)NCCc2ccccc2)CC1 (stereo not drawn) | inactive
56 | C=CCOc1ccccc1NC(=O)CN1C(=O)CNC1=O | inactive
57 | NC(=O)c1ccc(Nc2ccc3nonc3c2[N+](=O)[O-])cc1 | inactive
58 | FC(F)(F)c1ccc2nnc(-c3c(Cl)cccc3Cl)n2c1 | inactive
59 | Fc1ccccc1COc1cccc2cccnc12 | inactive
60 | COC(=O)c1c(NC(=O)CCN2CCOCC2)sc2c1CCCC2 | inactive
61 | O=C(CNC(=O)c1ccc(F)cc1)c1ccccc1 | inactive
62 | COCCCN(C(=O)CSCc1ccc(C)cc1)c1c(N)n(Cc2ccccc2)c(=O)[nH]c1=O | inactive
63 | CN1/C(=C\C=C2\N=C(c3ccc(F)cc3)OC2=O)C(C)(C)c2ccccc21 | 19.6 (active)
64 | Cc1ccc(S(=O)(=O)N2CCC(C(=O)NCCC3=CCCCC3)CC2)cc1C | inactive
65 | CNCC(O)c1ccc(O)c(O)c1 (stereo not drawn) | inactive
66 | COc1ccc(C/C(C)=N/NC(=O)c2ccncc2)cc1 | inactive
67 | Cc1ccc(C)c(-c2nnc(NC(=O)CS(=O)(=O)c3ccccc3)o2)c1 | inactive
68 | COc1ccc(CNc2c(CO)cnc3c2cnn3C)cc1 | inactive
69 | O=C(O)C1=CCCN(CCON=C(c2ccccc2)c2ccccc2)C1 | inactive
70 | Cc1cc(C)cc(Oc2nc3c(C)cccn3c(=O)c2/C=C(\C#N)C(=O)NC2CCS(=O)(=O)C2)c1 (stereo not drawn) | inactive
71 | Cc1nn(-c2ccc([N+](=O)[O-])cc2)c(N)c1-c1ccccc1 | inactive
72 | CN1CCN(CCC(=O)N/N=C/C=C2\N(C)c3ccccc3C2(C)C)CC1 | inactive
73 | Cc1c(Cl)cccc1NC(=S)N(Cc1ccccc1)Cc1cccnc1 | inactive
